# Experimental data published in PubChem BioAssay (NCI).
# About 83,000 compounds went through this panel and 20% of them were active in at least one assay; those are over-represented in the sample as a whole.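 Compound tested at a single concentration for 48 hours in 96-well plates; a percent growth value below 10 was scored as active.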 Active and inactive are the calls of the source.
# Tested on: HL-60(TB) leukemia
# Test: NCI-60 one-dose screen, 48 h (100 = growth as untreated, 0 = no growth, -100 = all killed)
# Details: 10 µM unless noted
row,SMILES,growth
1,O=C1c2cc(S(=O)(=O)O)ccc2C(=O)c2c1cccc2[N+](=O)[O-],101% (inactive)
2,COc1ccc(/C=C/C(c2cc(OC)c(OC)c(OC)c2)n2ccnc2)cc1O (stereo not given),-36.6% (active)
3,CC(=O)O[C@H]1CC[C@@]2(C)[C@@H](CC[C@@H]3[C@@H]2CC[C@@]2(C)[C@H]3CC[C@]2(O)C(C)=O)C1,93.5% (inactive)
4,Cc1[nH]c(C(=O)Nc2nc3ccc(NC(=O)CCN)cc3s2)c(Cl)c1Cl,83.8% (inactive)
5,O=C(NCCCl)Nc1ncccc1OCc1ccccc1,90% (inactive)
6,CCOC(=O)CC(C#N)(CC(=O)OCC)C(=O)OCC,102% (inactive)
7,CCn1c(-c2nonc2N)nc2c(C#CC(C)(C)O)ncc(OC[C@H]3CCCNC3)c21,41% (inactive)
8,CCOC(=O)/C(=C(/C)NCC(C)C)c1cc(O)c(O)c2c(C)cc(=O)[nH]c12,-6.69% (active)
9,CN1CCC(OC2c3ccccc3CCc3ccccc32)CC1,99.1% (inactive)
10,Cn1c(=O)c2c(nc(Br)n2CCC(=O)Nc2ccc(F)cc2)n(C)c1=O,91.8% (inactive)
11,O=C(Nc1ccc(Br)cc1)Nc1cccc(Br)c1,5.54% (active)
12,CC(C)CCc1nc2ccc(NCc3ccc(OCCN4CCC(C)CC4)cc3)cc2[nH]1,84.8% (inactive)
13,COc1cc2oc(-c3cccc(C(=O)Nc4ccc(Br)cc4)c3)cc(=O)c2c(OC)c1OC,38.6% (inactive)
14,COCCn1cc(-c2nc(-c3cc4cccnc4[nH]3)cs2)c2cc(OC)ccc21,55.5% (inactive)
15,COc1ccc(/C=C2\c3cc(OC)c(OC)c(OC)c3CC[C@@H]2O)cc1F,-22.4% (active)
16,CC1(C)N=C(N)N=C(N)N1c1cccc(/C=C/C=C/c2cccc([N+](=O)[O-])c2)c1,12% (inactive)
17,O=C(CN(C1CCCCC1)C1CCCCC1)Nc1ccc(S(=O)(=O)c2ccc(NC(=O)CN(C3CCCCC3)C3CCCCC3)cc2)cc1,-39.3% (active)
18,O=c1c2ccccc2sc2c(NCCCNCCO)nc3ccccc3c12,7.81% (active)
19,COCc1cc2c(cc1Br)OCO2,105% (inactive)
20,Oc1c(Cl)cc(Cl)c2ccc(CN3CCNCC3)nc12,44.1% (inactive)

row,SMILES,growth
1,CC(=O)N1N=C(c2ccc(-n3ccc(C(F)(F)F)n3)c(F)c2)CC1c1ccc[nH]1 (stereo not given),98.8% (inactive)
2,CC[C@H](CO)Nc1nc(NCc2ccccc2)c2ncn(C(C)C)c2n1,48.1% (inactive)
3,N#CCCCCCn1c2ccccc2c2c3c(c4c5ccccc5n(CCCCCC#N)c4c21)C(=O)N(O)C3=O,64.3% (inactive)
4,CC(=O)NCNC(C)=O,113% (inactive)
5,N#Cc1c(-c2ccc(Cl)cc2)nc2c(c(-c3ccccc3)nn2-c2ccccc2)c1-c1ccc(O)cc1,32.8% (inactive)
6,Clc1ccc2[nH]cc(-c3cncn3CCc3ccccc3)c2c1,45.1% (inactive)
7,Nc1ccc2c(c1)c(N)nn2C(=O)Nc1ccc(Cc2ccccc2)cc1,16.4% (inactive)
8,COc1ccc(-c2nc3c(N)c(CO)cnc3s2)cc1,80.5% (inactive)
9,C(=N\Nc1ncc(-c2cc3cc4c(cc3o2)OCO4)s1)/c1ccco1,16.2% (inactive)
10,NC(CCl)=NCCC[C@H](N)C(=O)O,104% (inactive)
11,O=C(Nn1cnc2ccccc21)N1CCCC1,87.1% (inactive)
12,CN1CCN(CCCOc2ccc3nc(Nc4ccc(F)c(F)c4)ccc3c2)CC1,46.8% (inactive)
13,CN(C)c1ccc(C2(Cl)c3ccccc3N(C)c3ccccc32)cc1,17.5% (inactive)
14,CN1CCN(Cc2ccc(NC(=O)c3cccc(C#Cc4c(N)ncc5ccc(F)cc45)c3)cc2C(F)(F)F)CC1,-53.7% (active)
15,COC(=O)c1oc2c(C(=O)/C=C/c3ccc(OC)cc3)c(OCCCN3CCCCC3)ccc2c1C,-54.7% (active)
16,CCCC[n+]1c(/C=C\c2c(OC)cc(OC)cc2OC)ccc2ccccc21,-58.8% (active)
17,O=c1c(/C=C/c2c(O)ccc3ccccc23)nnc2sc(-c3cccc([N+](=O)[O-])c3)nn12,11.2% (inactive)
18,COc1ccc(CCN2C(=O)CCSC2=S)cc1OC,98.1% (inactive)
19,C#C[C@]1(O)CC[C@H]2[C@@H]3CC=C4c5sc(-c6cccc(C)c6)nc5CC[C@]4(C)[C@H]3CC[C@@]21C,71.8% (inactive)
20,FC(F)(F)c1[nH]ncc1-c1nc2ccc3n[nH]c(C#Cc4cccnc4)c3c2c2c1CCCC2,24.4% (inactive)
